Screens as filed in PubChem.
Rows were chosen to be rich in hits. Some 2.1% of all compounds tested hit in one or more screens of this group.
ADAM10 inh: human ADAM10 inhibitors, primary screen, biochemical, QFRET, HTS. Disintegrin and metalloproteinase domain-containing protein 10 (Homo sapiens), O14672. recombinant ADAM10, EDANS/DABCYL FRET peptide cleavage, 3 h. 370,000 tested, 0.62% active. inhibition, % at 7 µM. AID 720582, 2013;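 active = inhibition above a per-campaign cutoff equal to the mean of compounds falling between control-based bounds plus 3 SD, cut at about 20% in these data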
PLCb3 inh: human PLC-beta3 inhibitors, primary screen, biochemical, fluorescence | 1-phosphatidylinositol 4,5-bisphosphate phosphodiesterase beta-3 (Homo sapiens), Q01970 | Purified PLC-beta3, fluorogenic substrate | inhibition, % at 12.2 µM | 370,000 tested, 0.18% active | AID 720704, 2013; in the data active = inhibition above about 11%
ADAM17 inh: ADAM17 inhibitors, primary screen, biochemical, QFRET | Disintegrin and metalloproteinase domain-containing protein 17 (Homo sapiens), P78536 | recombinant ADAM17, EDANS/DABCYL FRET peptide cleavage | inhibition, % at 6.95 µM | 370,000 tested, 0.83% active | AID 720648, 2013;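 active = inhibition above the mean of compounds lying between control limits plus 3 SD, set per campaign, cut at about 8.5% in these data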
Target sequence (P78536 215-824 limits assumed): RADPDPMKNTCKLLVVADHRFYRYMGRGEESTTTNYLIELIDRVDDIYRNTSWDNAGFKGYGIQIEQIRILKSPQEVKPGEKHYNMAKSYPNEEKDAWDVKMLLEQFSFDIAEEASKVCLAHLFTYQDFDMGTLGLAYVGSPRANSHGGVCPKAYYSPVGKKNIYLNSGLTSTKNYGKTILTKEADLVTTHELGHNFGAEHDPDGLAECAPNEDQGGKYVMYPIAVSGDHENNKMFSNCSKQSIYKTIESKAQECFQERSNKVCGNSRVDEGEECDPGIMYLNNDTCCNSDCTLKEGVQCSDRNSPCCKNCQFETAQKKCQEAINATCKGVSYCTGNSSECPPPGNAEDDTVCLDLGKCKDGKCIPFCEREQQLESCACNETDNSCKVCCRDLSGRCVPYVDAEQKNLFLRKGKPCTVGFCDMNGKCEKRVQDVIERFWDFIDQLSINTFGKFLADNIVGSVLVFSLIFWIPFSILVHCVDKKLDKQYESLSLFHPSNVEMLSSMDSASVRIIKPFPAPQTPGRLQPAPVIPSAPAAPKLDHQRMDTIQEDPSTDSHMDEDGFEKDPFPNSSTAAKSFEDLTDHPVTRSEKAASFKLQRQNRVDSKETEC
Rce1 inhib: yeast Rce1p protease inhibitors, primary screen, biochemical, fluorescence, cell-free homogeneous | calls only | yeast membranes, quenched prenylated peptide cleavage fluorescence | 290,000 tested, 0.27% active | CAAX prenyl protease 2 (Saccharomyces cerevisiae (strain ATCC 204508 / S288c)), Q03530;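 active = fall in fluorescence gain of 50% or more versus controls, with final raw signal at or below 3038400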
PLCg1 inh: PLC-gamma1 enzyme inhibitors, primary screen, biochemical, fluorescence, purified enzyme | 1-phosphatidylinositol 4,5-bisphosphate phosphodiesterase gamma-1 (Homo sapiens), P19174 | fluorogenic substrate | inhibition, % at 12.2 µM | 370,000 tested, 0.84% active
PLCg1 ctr: PLC-gamma1 enzyme inhibitors, counter-screen for PLC-beta3 inhibitor project, biochemical, fluorescence; shares compounds with PLCg1 inh; purified PLC-gamma1, fluorogenic substrate; inhibition, % at 12.3 µM; 3,300 tested, 3.1% active
PLCbeta3 conf: PLC-beta3 inhibitor confirmation, biochemical, fluorescence, purified enzyme; fluorogenic substrate fluorescence; AID 743261, 2014; shares compounds with PLCg1 inh; 3,300 tested, 1% active; inhibition, % at 12.3 µM; in the data active = inhibition above about 11%
Numbers stand for hits; i = inactive; nt = not tested or not shown. Rule as the data show it, unless noted: active = inhibition above about 9.5%; inactive = the rest.

SMILES | ADAM10 inh | PLCb3 inh | ADAM17 inh | Rce1 inhib | PLCg1 inh | PLCg1 ctr | PLCbeta3 conf
CN(CCc1ccccn1)C1CCCN(S(=O)(=O)c2ccc(F)c(Cl)c2)C1 (stereo unspecified) | i | i | i | i | 11 | i | i
O=C(NC1CCCCC1)C(C1CC1)n1c(=O)c(-c2cc3ccccc3[nH]2)nc2ccccc21 (stereo unspecified) | i | i | i | nt | i | nt | nt
O=C(N/N=C/c1c(F)c(F)c(F)c(F)c1F)c1cc(-c2ccccc2)nc2ccccc12 | i | i | i | i | 14 | i | i
Cc1ccc(SCc2cc(=O)[nH]c(Nc3nc(C)c4cccc(C)c4n3)n2)cc1 | i | i | i | i | 12.9 | i | i
Cc1cc(NC(=O)c2ccco2)no1 | i | i | i | i | 18 | i | i
COc1cccc(C(=O)N2CCOCC2)c1 | i | i | i | i | 11 | i | i
O=C(NNC(=O)C12CC3CC(CC(C3)C1)C2)c1cnccn1 | i | i | i | i | 11 | i | i
O=C(NC1C2CC3CC(C2)CC1C3)C1CCCCC1 (stereo unspecified) | i | i | 8.6 | i | 16 | i | i
COc1ccc(OC)c(NC(=O)Cc2csc(NC(=O)Nc3ccccc3OC)n2)c1 | i | i | i | i | i | nt | nt
O=C(O)c1cccc2c1C(=O)c1ccccc1-2 | i | i | i | i | i | nt | nt
CCCCC1CCC(C(=O)N(CCCC)c2c(N)n(CCCC)c(=O)[nH]c2=O)CC1 (stereo unspecified) | i | i | i | i | i | nt | nt
COc1ccc(Cl)cc1S(=O)(=O)NC(C)c1cnn(-c2ccccn2)c1C (stereo unspecified) | i | i | i | nt | i | nt | nt
CCOc1cc(C(c2c(C)[nH][nH]c2=O)c2c(C)[nH][nH]c2=O)ccc1OCc1ccc([N+](=O)[O-])cc1 | i | i | i | i | i | nt | nt
CNC(=O)C1(C)Cc2c(-c3ccc(NC(C)=O)cc3)ccnc2O1 (stereo unspecified) | i | i | i | nt | i | nt | nt
O=C(NC1CCCCC1)C(c1ccc2ncccc2c1)N(Cc1ccc2c(c1)OCO2)C(=O)c1cccs1 (stereo unspecified) | i | i | i | i | 9.6 | i | i
O=C(NCCc1csc(-c2cccnc2)n1)c1ccc(Cl)cc1 | i | i | i | i | 12.7 | i | i
Cc1cccc(N2CCN(C(=O)c3[nH]c(C(F)(F)F)nc3-c3ccccc3)CC2)c1C | i | i | i | nt | i | nt | nt
O=C(COc1ccc(S(=O)(=O)N2CCCC2)cc1Cl)NC1CCCC1 | i | i | i | nt | 13.0 | i | i
Cc1cc(N2CCN(CC(C)(C)O)C[C@H]2C)ccc1N1CCN(Cc2ccccc2)[C@@H](C)C1 | i | i | i | nt | i | nt | nt
O=C(Nc1cccnc1)C12CC3CC(CC(C3)C1)C2 | i | 11 | i | i | i | i | i
COc1ccc(S[C@]2(C(=O)N(C)C)CC(=O)N(C(=O)c3ccccc3)[C@@H]2c2ccc(OC)cc2)cc1 | i | i | i | nt | i | nt | nt
CCN(CC(=O)Nc1cccc(F)c1)CC(=O)Nc1ccccc1OC | i | i | i | i | 9.8 | i | i
CCn1c2ccccc2c2cc(NC(=O)COC(=O)c3cccc(F)c3F)ccc21 | i | i | i | nt | i | nt | nt
O=C(Nc1ccc2c(c1)OCCO2)c1cccc(Cl)c1 | i | i | i | i | i | nt | nt
COc1ccc(C2CC(c3cccs3)=NN2C(=O)CSc2nc3c(cnn3-c3ccccc3)c(=O)[nH]2)cc1 (stereo unspecified) | i | i | i | i | i | nt | nt
SMILES | ADAM10 inh | PLCb3 inh | ADAM17 inh | Rce1 inhib | PLCg1 inh | PLCg1 ctr | PLCbeta3 conf
O=C(NC1CCCCC1)C(c1ccncc1)N(Cc1ccc2c(c1)OCO2)C(=O)c1cnsn1 (stereo unspecified) | i | 11 | i | i | i | i | i
Cc1ccccc1Cn1c(=O)c2c(nc3n2CCCN3Cc2ccccc2)n(C)c1=O | i | i | i | i | i | nt | nt
Cc1ccc(NC(=O)CSc2nnc(-c3cnccn3)n2C)cc1C | i | i | i | i | 9.7 | i | i
COC(=O)c1ccc(C)c(NC(=O)Cn2cnc3ccccc3c2=O)c1 | i | 11 | i | i | i | i | i
COc1ccc(N2CCN(CCNC(=O)c3ccc(NC(=O)C4CCCO4)cc3)CC2)cc1 (stereo unspecified) | i | i | i | i | 11 | i | i
CCOC(=O)CSc1cc(=O)n(CC)c2ccccc12 | i | i | i | i | 10 | i | i
C#CCN(C)CC/C=C1\c2ccccc2CSc2ccccc21 | i | i | i | nt | 10 | i | i
COc1ccccc1CC(=O)O/N=C(\N)Cc1cccc2ccccc12 | i | i | i | i | i | nt | nt
Cc1[nH]n(-c2ccccc2)c(=O)c1CCOC(=O)c1cccc(C(F)(F)F)c1 | i | i | i | i | 11 | i | i
COc1cccc(C(=O)NNC(=O)CCC(=O)O)c1 | i | i | i | i | 9.9 | i | i
S=C(NCCc1ccccn1)Nc1cccc(Cl)c1 | i | i | i | i | i | nt | nt
N#Cc1ccc(C23CC4(C2)[C@H](CN(Cc2ccc(-c5ccccc5)cc2)[C@@H]4c2ccccc2)C3c2ccc(C(F)(F)F)cc2)cc1 (stereo partly specified) | i | 11 | i | i | i | i | i
COc1ccc(-c2csc(C(C)(O)c3cccc(F)c3)n2)cc1 (stereo unspecified) | i | i | i | nt | i | nt | nt
Cc1ccc2c(c1)-c1c(cnn1CC(=O)NCCc1ccccc1F)CO2 | i | i | i | nt | i | nt | nt
O=C(CN1CCN(C(=O)c2ccccc2)CC1)Nc1ccc(Br)cn1 | i | i | i | i | 12 | i | i
O=C(NC1CCCCC1)C1CC(=O)N(CCc2ccc(F)cc2)C1 (stereo unspecified) | i | i | i | i | i | nt | nt
Cn1c(=O)c([N+](=O)[O-])c(N2CCSCC2)c2ccccc21 | i | i | i | i | i | nt | nt
CC1c2cc3c(cc2CCN1S(=O)(=O)c1ccccc1)OCCCO3 (stereo unspecified) | i | i | i | i | i | nt | nt
COc1ccc(CN2CCN(c3ccc(F)cc3)CC2)c(OC)c1OC | i | i | i | i | i | nt | nt
CCCN1CCC(C(=O)NC(c2ccc(Cl)cc2)c2ccsc2)CC1 (stereo unspecified) | i | i | i | nt | 9.7 | i | i
CCO[C@H]1OC(C(=O)N2CCN(C)CC2)=C[C@@H](c2ccc3c(c2)OCO3)[C@@H]1CCCO | i | 20 | i | i | i | i | i
Cc1ccc(NC(=O)Cn2nnc(C(=O)NCc3ccccc3)c2N)cc1C | i | i | i | i | 11 | i | i
Nc1cc(=O)[nH]c(SCC(=O)NC2CCCCCCC2)n1 | i | i | i | nt | 9.6 | i | i
Cc1cccn2c(CN3CCNC(=O)CC3)c(C(=O)N(C)CCc3ccccc3)nc12 | i | i | i | i | i | nt | nt
CN(C)c1nc(SCCOC(=O)COc2ccc(Cl)cc2Cl)nc(N(C)C)n1 | i | i | i | nt | 9.9 | i | i
COc1ccc(COCC(O)CN(Cc2ccco2)Cc2ccccc2O)cc1 (stereo unspecified) | i | i | i | i | i | nt | nt
